Test results: paper PMC5540273 (PLoS ONE, 2017)

Key:
Details in all cases: concentration: 1 μM, replicates: in singlicate; n = 1
PAK6 = system: PAK6
PAK7 = system: PAK7
PCTK1 = system: T1, PCTK1
T1 construct: gene CDK16

PCTK2 = system: T2, PCTK2
T2 construct: gene CDK17

PCTK3 = system: T3, PCTK3
T3 construct: gene CDK18

PDGFRA = system: PDGFRA
PDGFRB = system: PDGFRB
PDPK1 = system: PDPK1
PFTAIRE2 = system: PFTAIRE2
PFTK1 = system: T4, PFTK1
T4 construct: gene CDK14

PHKG1 = system: PHKG1
PHKG2 = system: PHKG2
PIK3C2B = system: PIK3C2B
PIK3C2G = system: PIK3C2G
PIK3CA = system: PIK3CA
PIK3CB = system: PIK3CB
PIK3CD = system: PIK3CD
PIK3CG = system: PIK3CG
PIK4CB = system: T5, PIK4CB
T5 construct: gene PI4KB

PIKFYVE = system: PIKFYVE
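Note: KINOMEscan kinase panel screen.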

SMILES	%Inh (PAK6) [%]	%Inh (PAK7) [%]	%Inh (PCTK1) [%]	%Inh (PCTK2) [%]	%Inh (PCTK3) [%]	%Inh (PDGFRA) [%]	%Inh (PDGFRB) [%]	%Inh (PDPK1) [%]	%Inh (PFTAIRE2) [%]	%Inh (PFTK1) [%]	%Inh (PHKG1) [%]	%Inh (PHKG2) [%]	%Inh (PIK3C2B) [%]	%Inh (PIK3C2G) [%]	%Inh (PIK3CA) [%]	%Inh (PIK3CB) [%]	%Inh (PIK3CD) [%]	%Inh (PIK3CG) [%]	%Inh (PIK4CB) [%]	%Inh (PIKFYVE) [%]
CCn1c(-c2ccccn2)nc2cnccc21 [SB-736398]	0	0	3	0	17	0	0	97	0	16	0	0	0	0	0	18	5	0	0	32
CS(=O)(=O)c1ccc(-c2c(-c3ncn[nH]3)sc(N3CCOCC3)c2C#N)cc1	12	0	0	3	14	6	20	0	0	13	9	7	0	14	96.9	97.3	65	57	0	40
CCn1c(-c2cccnc2O)nc2cnccc21 [SB-736715]	0	3	0	0	0	0	0	0	11	0	0	3	0	0	0	0	0	1	24	22
Cn1ccc2ncnc(Oc3ccc(NC(=O)Nc4ccccc4)cc3)c21	0	0	1	4	1	97.6	100	0	0	0	0	0	0	22	0	16	0	0	0	21
Clc1cc(Cl)cc(Nc2ccnc(Nc3cc(Cl)cc(Cl)c3)n2)c1 [GSK175726]	9	10	0	19	0	14	21	19	2	0	0	0	6	0	5	40	38	3	0	1
COc1ccc(Nc2nccc(NCCNC(=O)Nc3ccccc3F)n2)cc1 [GSK1379901]	0	0	4	0	0	0	70	0	3	26	0	0	0	0	0	0	0	0	11	0
O=C(O)COc1ncnc2cc(-c3ccc4[nH]ncc4c3)sc12	0	7	17	0	0	45	31	0	0	12	13	3	0	23	0	47	5	0	35	12
COc1ccccc1CNC(=O)c1cc(C(=O)c2ccccc2C)c[nH]1 [GSK364507]	0	0	4	0	27	0	52	0	0	22	1	0	0	0	0	0	0	0	16	0
Cc1cccc(-c2nc(Nc3cccc(C(N)=O)c3)c3ccccc3n2)n1 [GW876019]	0	0	0	0	0	0	5	0	20	0	0	8	0	44	0	0	48	0	0	16
CC(C)(C)c1ccc(C(=O)Nc2cn3cc(Cl)ccc3n2)cc1	0	27	0	0	0	12	71	0	0	0	0	0	0	0	0	0	0	0	0	4
